# In all, about 16,000 compounds went through this assay and about 260 (1.6%) were called active. Entries that show only a call come without a potency. Inconclusive results (about 14%) are left out. Calls come from the whole dose curve; as a rule, active = well fitted inhibition curve with a large enough effect; inconclusive = small, poorly fitted or top-dose-only effect; inactive = no such curve, though single readings can be large or run the other way. The full list was thinned out, with actives kept by preference. Some structures have more than one record in an assay (separate samples or runs), and their calls can disagree. Where a SMILES comes first, the peptide text is derived from it. Bridges are numbered along the chain shown (N, C = ends). [ ]: non-standard residue; d: D form. The star is where a group is joined. X4 = CC[C@H](C)CCCCC(=O)*; Dab = NCC[C@H](N)C(=O)O
# Target: Rap guanine nucleotide exchange factor 4 (Homo sapiens) (UniProt Q8WZA2)
# Sequence (Q8WZA2 whole entry, looked up): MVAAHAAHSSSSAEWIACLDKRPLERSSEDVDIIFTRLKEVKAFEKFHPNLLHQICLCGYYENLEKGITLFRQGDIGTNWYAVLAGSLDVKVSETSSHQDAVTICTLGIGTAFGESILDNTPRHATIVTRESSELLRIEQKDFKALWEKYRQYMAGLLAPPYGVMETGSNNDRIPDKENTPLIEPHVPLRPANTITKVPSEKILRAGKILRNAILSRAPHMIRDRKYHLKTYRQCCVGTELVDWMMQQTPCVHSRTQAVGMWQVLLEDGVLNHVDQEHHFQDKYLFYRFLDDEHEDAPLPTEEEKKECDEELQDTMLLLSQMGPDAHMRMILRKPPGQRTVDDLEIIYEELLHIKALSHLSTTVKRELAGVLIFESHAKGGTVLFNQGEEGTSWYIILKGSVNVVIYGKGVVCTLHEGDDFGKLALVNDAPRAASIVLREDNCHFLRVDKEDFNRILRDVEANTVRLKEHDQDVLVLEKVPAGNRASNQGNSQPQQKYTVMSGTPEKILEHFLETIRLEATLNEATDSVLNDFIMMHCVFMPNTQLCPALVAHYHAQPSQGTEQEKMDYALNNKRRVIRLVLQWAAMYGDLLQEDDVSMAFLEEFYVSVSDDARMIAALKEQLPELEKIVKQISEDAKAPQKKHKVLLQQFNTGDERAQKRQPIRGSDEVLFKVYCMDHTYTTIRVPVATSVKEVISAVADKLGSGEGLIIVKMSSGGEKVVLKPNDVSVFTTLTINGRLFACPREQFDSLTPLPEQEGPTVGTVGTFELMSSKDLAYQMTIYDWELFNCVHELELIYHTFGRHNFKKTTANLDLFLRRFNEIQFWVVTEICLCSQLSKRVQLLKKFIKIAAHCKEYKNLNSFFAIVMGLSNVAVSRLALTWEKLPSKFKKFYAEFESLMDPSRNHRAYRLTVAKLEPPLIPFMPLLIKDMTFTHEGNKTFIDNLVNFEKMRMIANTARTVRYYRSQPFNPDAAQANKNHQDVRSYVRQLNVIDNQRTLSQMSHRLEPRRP
# Test: Validation qHTS for antagonist of cAMP-regulated guanine nucleotide exchange factor 4 (EPAC2); note: nearly all actives have a fitted effect of over 40% in size
# Settings: EPAC2 Rap1B BODIPY-GDP exchange, fluorescence; series mostly up to 112 µM
# Procedure, shortened: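 Fluorescent exchange read-out: 100 nM EPAC2 with 250 nM RAP1B–BODIPY-GDP and 50 uM GDP; BODIPY-GDP release lowers fluorescence. Read at 480/540 nm every 5 min for 30 min at room temperature; normalized to 6.5 mM cAMP.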
# Potency is the fitted concentration of half-maximal effect.
row,SMILES,Potency
1,C/C=C(\C)C(=O)O[C@H]1CC(C)=C2C(=O)C=C(C)C2[C@@H]2OC(=O)[C@@](C)(OC(=O)C=C(C)C)C21 (stereo partly drawn),inactive
2,CCC1(C2CCN(C(=O)c3cccc(F)c3F)CC2)NC(=O)N(CCc2scnc2C)C1=O (stereo not drawn),inactive
3,CC1(C)O[C@@H]2C[C@@H]3[C@H]4C[C@@H](F)C5=CC(=O)C=C[C@]5(C)[C@@]4(F)[C@@H](O)C[C@]3(C)[C@]2(C(=O)CO)O1,inactive
4,Cc1c(O)cc(O)c2c(=O)c(-c3ccc(O)cc3)coc12,inactive
5,O=c1ccn([C@@H]2O[C@H](COP(=O)(O)OP(=O)(O)OP(=O)(O)O)[C@@H](O)[C@H]2O)c(=O)[nH]1,inactive
6,Cc1ncc2c(c1CNS(=O)(=O)N(C)C)CCN(C(=O)c1ccccc1F)C2,inactive
7,N#C/C(=C\c1ccc(O)c(O)c1)C(=O)NCc1ccccc1,inactive
8,CCc1noc(C)c1C(=O)NCCN1Cc2cc(OC)ccc2OC(CC)C1 (stereo not drawn),inactive
9,Cn1cccc1C(=O)N1CCC[C@@]2(CCN(Cc3nccs3)C2)C1,inactive
10,COCCNc1cc(-c2c(C)noc2C)ncn1,inactive
11,O=C(c1cccc(Cn2cccn2)c1)N1CCOc2c(cc(-c3csc4ccccc34)cc2OC2CCOC2)C1 (stereo not drawn),inactive
12,CC(N)(C(=O)O)c1ccc(-c2nn[nH]n2)cc1 (stereo not drawn),inactive
13,COc1ccccc1N1CCN(CCN2C(=O)c3ccccc3C(C)(C)C2=O)CC1,inactive
14,c1ccc(CN2CCN(Cc3ccc4c(c3)CN(Cc3c[nH]c5ccccc35)CCO4)CC2)nc1,inactive
15,CC(=O)N1CCC2(CCCN(Cc3ccccc3)C2)CC1,inactive
16,O=C1CCN(Cc2ccc(-c3ccccc3)cc2)CCN1Cc1ccccn1,inactive
17,Cc1ccc2c(C)nc(N3CCCC(C(=O)NC(C)(C)CO)C3)nc2c1 (stereo not drawn),inactive
18,O=C(O)CCCc1ccccc1,inactive
19,Nc1ccccc1N,inactive
20,O=C1CCC[C@@H]2C[C@@]3(C[C@@H]4CCN1[C@H]24)Nc1ccccc1NC3=NCc1ccccc1,inactive
21,NNc1nnc(NN)c2ccccc12,inactive
22,CN1C(=O)CN2CCc3ccccc3C2c2cc(Cl)ccc21 (stereo not drawn),inactive
23,COc1cc(=O)n2c(c1C(=O)NCc1ccco1)CCN(Cc1ccccc1)CC2,inactive
24,CC(C)=CC1C(C(=O)O)C1(C)C (stereo not drawn),inactive
25,O=c1c(-c2ccc(F)cc2)nc2cnc(N3CCNCC3)nc2n1Cc1cccs1,inactive
26,CCC(C)[C@@H](N)C(=O)O (stereo partly drawn),inactive
27,CN(C)c1ncc2nc(-c3ccc(F)cc3)c(=O)n(Cc3ccc(F)cc3)c2n1,inactive

row,SMILES,Potency
1,O=C1CCNCCN1[C@H](CO)Cc1ccccc1,inactive
2,CC(C)=CCC/C(C)=C/CC/C(C)=C/CC/C(C)=C/CO,inactive
3,Oc1cc2c(cc1O)CN(C(=S)NCCc1ccc(Cl)cc1)CCC2,56.2 µM (active) and inactive
4,COCc1c(C(=O)NC2CCCCC2)cnn1-c1nccc(-c2ccccc2OC)n1,inactive
5,CCCS(=O)(=O)NCc1c(C)ncc2c1CCN(C(=O)c1ccc(F)c(F)c1)C2,inactive
6,COc1ccc2c(c1)CCc1cnc(-n3ncc(C(=O)NCCN4CCOCC4)c3C)nc1-2,inactive
7,CC[C@H](C)CCCCC(=O)N[C@@H](CCN)C(=O)N[C@H](C(=O)N[C@@H](CCN)C(=O)N[C@H]1CCNC(=O)[C@@H]([C@H](C)O)NC(=O)[C@H](CCN)NC(=O)[C@H](CCN)NC(=O)[C@H](CC(C)C)NC(=O)[C@@H](CC(C)C)NC(=O)[C@H](CCN)NC1=O)[C@@H](C)O (X4-[Dab]T[Dab][Dab][Dab][dL]L[Dab][Dab][dT]; lactam 4-C),inactive
8,Cc1cccc(CNc2cc(-c3ccccc3Cl)ncn2)c1,inactive
9,C=C1O[C@@](CO)(n2cnc3c(N)ncnc32)[C@H](O)[C@@H]1O,inactive
10,CC[C@H](C)CCCCC(=O)N[C@@H](CCN)C(=O)N[C@H](C(=O)N[C@@H](CCN)C(=O)N[C@H]1CCNC(=O)[C@H]([C@@H](C)O)NC(=O)[C@H](CCN)NC(=O)[C@H](CCN)NC(=O)[C@H](CC(C)C)NC(=O)[C@@H](CC(C)C)NC(=O)[C@H](CCN)NC1=O)[C@@H](C)O (X4-[Dab]T[Dab][Dab][Dab][dL]L[Dab][Dab]T; lactam 4-C),inactive
11,CC(C)C1=CC2=CC[C@H]3[C@](C)(C(=O)O)CCC[C@]3(C)C2CC1 (stereo partly drawn),inactive
12,O=C(c1cnccn1)N1CCC[C@@]2(CCN(Cc3ccncc3)C2)C1,inactive
13,Cn1cc(-c2nc3cnc(N4CCNCC4)nc3n(CCC#N)c2=O)c2ccccc21,inactive
14,COc1cccc(CN2CCC3(CC2)c2ccccc2[C@@H](NC(=O)c2ccccc2OC)[C@@H]3O)c1,inactive
15,COc1ccc(CCCOC(Cn2ccnc2)c2ccc(OC)cc2)cc1 (stereo not drawn),inactive
16,COc1ccc(CN2[C@@H](CC(=O)O)c3cc(F)ccc3S2(=O)=O)cc1,inactive
17,Cc1nc2cnc(N3CCNCC3)nc2n(Cc2ccc(F)cc2)c1=O,inactive
18,COCCn1c(=O)c(-c2cc(F)cc(F)c2)nc2cnc(N3CCNCC3)nc21,inactive
19,COC1C[C@@H](O[C@@H]2C(C)C(=O)OC(C)C(C)C(O)C(C)C(=O)[C@@]3(CO3)CC(C)C(OC3OC(C)CC(N(C)C)C3O)C2C)OC(C)[C@@H]1O (stereo partly drawn),inactive
20,COC(=O)CC1C(C)(C)C(OC(C)=O)C2CC3=C4CC(=O)OC(c5ccoc5)[C@]4(C)CCC3[C@@]1(C)C2=O (stereo partly drawn),inactive
21,COCCn1c(=O)c(CCc2ccccc2)nc2cnc(N3CCNCC3)nc21,inactive
22,O=S(O)CNc1ccc(S(=O)(=O)c2ccc(NCS(=O)O)cc2)cc1,inactive
23,COc1ccccc1C1CN(Cc2ccccc2O)Cc2ccccc2O1 (stereo not drawn),inactive
24,CC(=O)/C(C)=N\O,inactive
25,O=C(Oc1cc(OC(=O)c2ccccc2)c2c(c1)OC(c1ccc(OC(=O)c3ccccc3)c(OC(=O)c3ccccc3)c1)[C@@H](OC(=O)c1ccccc1)C2)c1ccccc1 (stereo partly drawn),inactive
26,c1ccc2cc(C3=NCCN3)ccc2c1,inactive
